KKLEB tox: CF airway cell cytotoxicity counter-screen; KKLEB CF airway cells viability, ATPlite luminescence, overnight; active compounds read low; cells stimulated with P. aeruginosa culture filtrate; activity change (cytotoxicity), % at 5 µM; AID 602141; 360,000 compounds, 0.36% hits;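 active means corrected activity change at or below -50% at 5 µM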
HIF-2a inh: inhibitors of HIF-2a; 786-0 RCC cells HIF-2a reporter, luciferase luminescence, overnight; inhibition, % at 18.8 µM; 360,000 compounds, 0.72% hits;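 active means inhibition of the luminescence signal of 40% or more relative to plate controls, in a single-dose primary screen at 18.75 µM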
CF NFkB block: blocks PAF-induced NF-kB reporter in cystic fibrosis cells; inhibition, % at 5 µM; AID 588850; KKLEB NF-kB-GFP reporter, GFP fluorescence overnight; 360,000 compounds, 0.86% hits;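 active means at least 50% inhibition at 5 µM, scaled per plate between neutral and stimulator controls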;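 further: PAF is a Pseudomonas aeruginosa culture filtrate used as stimulus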
Peg3 prom inh-1: reduces Peg3 promoter-driven luciferase expression in HeLa; AID 588405; inhibition, % at 20 µM; HeLa PEG-Prom luciferase reporter, luminescence, overnight; 360,000 compounds, 1.7% hits;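 active means inhibition of at least 50% at 20 µM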
TRPM1 prom inh: MITF TRPM1 promoter inhibition in SK-MEL-5 cells. SK-MEL-5 TRPM1 promoter luciferase, 24 h. inhibition, % at 12.5 µM. 330,000 compounds, 0.83% hits;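 active means mean inhibition across replicates of 60% or more, whatever share of single replicates reaches that level; inconclusive means some that reach 60%, reason not given; inactive means mean inhibition across replicates below 60%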
Shn3 inh set2: inhibitors of Schnurri-3 3'UTR reporter in osteoblasts | Clone20 osteoblast Shn3 3'UTR firefly luciferase, 24 h | inhibition, % at 12.5 µM | 360,000 compounds, 0.52% hits | AID 588674;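 active means mean inhibition of at least 75% with every replicate also reaching 75%; inconclusive means mean inhibition at least 75% but some replicate below; inactive means mean inhibition below 75%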
Peg3 prom inh-2: confirmation of Peg3 promoter inhibitors | shares compounds with Peg3 prom inh-1 | HeLa PEG-Prom luciferase reporter, luminescence, overnight | inhibition, % at 20 µM | 1,300 compounds, 84% hits | AID 602417;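 active means at 20 µM dose, 40% or more inhibition averaged across four replicates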
Mdm2-MdmX confirm: Mdm2/MdmX (human) interaction inhibition, confirmed; SaOS-2 split-luciferase Mdm2/MdmX complementation, luminescence; shares compounds with HIF-2a inh; AID 504601; inhibition, % at 8 µM; 740 compounds, 99% hits;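 active means mean inhibition of the luminescence signal across two replicates at or above 26 percent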
HIF-2a inh conf: HIF-2a inhibition, single concentration confirmation | AID 651580 | 786-0 RCC cells, HIF-2a luciferase reporter luminescence, overnight | 1,800 compounds, 56% hits | shares compounds with HIF-2a inh | inhibition, % at 18.8 µM;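 active means mean inhibition across four replicates of at least 40 percent at the single tested concentration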
HIF-1a cs: inhibits HIF-1a reporter, a counter-screen for HIF-2a inhibitors; AID 651589; inhibition, % at 18.8 µM; MiaPaCa-2 HIF-1a luciferase reporter, desferoxamine, overnight; 1,800 compounds, 72% hits; shares compounds with HIF-2a inh;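 active means mean inhibition of the reporter signal across four replicates at the single tested dose of 50% or more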
Each line names hits and unclear results; the compound was inactive in the other large screens (follow-up assays come after a bar, where shown). A selection: hits, their analogues and other compounds. The true share with any hit is near 2.8%.

Cc1ccc(NC(=O)O/N=C/c2c(C)nn(C(C)(C)C)c2C)cc1Cl	HIF-2a inh 91, Peg3 prom inh-1 104, TRPM1 prom inh 83 (no result: Shn3 inh set2) | Peg3 prom inh-2 98 | Mdm2-MdmX confirm 101 | HIF-2a inh conf 97 | HIF-1a cs 104
O=C(NCCc1ccccc1)c1ccc2c(c1)OCCCO2	KKLEB tox -52, HIF-2a inh 92, Peg3 prom inh-1 108, TRPM1 prom inh 92, Shn3 inh set2 inconclusive | Peg3 prom inh-2 94 | Mdm2-MdmX confirm 99
Cc1cc(Br)cn2c(Cc3ccccc3)c(-c3ccc(C#N)cc3)nc12	none (no result: TRPM1 prom inh)
O=C1OCCC1Sc1nnc(-c2ccco2)o1 (stereo not given)	none (no result: Shn3 inh set2)
CC(C)C(NC(=O)c1ccccc1)C(=O)N1CCCCCC1 (stereo not given)	none
CN1CCN(c2ccc(-c3ccc4ccccc4n3)cc2)CC1	KKLEB tox -59, HIF-2a inh 87, Peg3 prom inh-1 105, TRPM1 prom inh 76, Shn3 inh set2 inconclusive | Peg3 prom inh-2 95 | HIF-2a inh conf 97 | HIF-1a cs 87
CC(=O)N/C(=N/c1nc(C)cc(C)n1)Nc1cccc(C)c1C	none
Cc1nc(SC(C)C(=O)c2c(N)n(C)c(=O)n(C)c2=O)c2c(C)c(C)sc2n1 (stereo not given)	none
COc1cc2c(cc1OC)C(c1ccc(-c3cc(Cl)ccc3Cl)o1)=NCC2	none
CS(=O)(=O)N(CC(=O)Nc1ccc(F)c(F)c1)c1cccc([N+](=O)[O-])c1	none
Cc1ccc(OCC(=O)NCCCNC(=O)c2ccncc2)cc1C	none
CCCCC(=O)NC(c1ccccc1)c1ccc2cccnc2c1O (stereo not given)	Peg3 prom inh-1 55, TRPM1 prom inh 65, Shn3 inh set2 93 | Peg3 prom inh-2 88 | Mdm2-MdmX confirm 87
CCCC(=O)N1CCCC(c2cc(C(=O)Nc3ccccc3)no2)C1 (stereo not given)	HIF-2a inh 43, Peg3 prom inh-1 54 (no result: TRPM1 prom inh) | Peg3 prom inh-2 47 | HIF-2a inh conf 66 | HIF-1a cs 71
CN(Cc1cccc(F)c1)C(=O)c1cccc(S(=O)(=O)N2CCN(Cc3ccccc3)CC2)c1	none
CCc1nc2ccc(C(=O)N(C)Cc3ccccc3)cn2c1N(CC)Cc1cccc(Br)c1	none (no result: TRPM1 prom inh)
N/C(=N\OC(=O)c1ccc([N+](=O)[O-])cc1Cl)c1ccccn1	HIF-2a inh 41, Peg3 prom inh-1 50 | Peg3 prom inh-2 inactive | HIF-2a inh conf inactive | HIF-1a cs 62
CC(C)(C)C1CCc2sc(-c3nnc(CCl)o3)cc2C1 (stereo not given)	none
O=C(Nc1ccccc1)NN(C(=O)CCl)c1ccccc1	HIF-2a inh 58, CF NFkB block 70, Peg3 prom inh-1 100, TRPM1 prom inh 87 | Peg3 prom inh-2 92 | Mdm2-MdmX confirm 103 | HIF-2a inh conf 67 | HIF-1a cs 90
O=C(NC1CCCCC1)C(c1cccnc1)N(C(=O)CCl)c1cccc(Cl)c1 (stereo not given)	KKLEB tox -63, HIF-2a inh 62, CF NFkB block 54, Peg3 prom inh-1 106, TRPM1 prom inh 83 | Peg3 prom inh-2 99 | Mdm2-MdmX confirm 103 | HIF-2a inh conf 98 | HIF-1a cs 106
COc1ccc(NC(=O)CN2CCN(CC(=O)Nc3ccc(F)cc3F)CC2)cc1	none
CCCC(=O)NC(c1ccccc1)c1ccc2cccnc2c1O (stereo not given)	Peg3 prom inh-1 53, TRPM1 prom inh 65, Shn3 inh set2 93 | Peg3 prom inh-2 63 | Mdm2-MdmX confirm 80
O=C(O)c1cccc(COc2ccccc2Cl)c1	HIF-2a inh 77, Peg3 prom inh-1 92, TRPM1 prom inh 92, Shn3 inh set2 89 | Peg3 prom inh-2 82 | Mdm2-MdmX confirm 78 | HIF-2a inh conf 93 | HIF-1a cs inactive
CS(=O)(=O)N1CCN(c2ccccc2NC(=O)c2ccc([N+](=O)[O-])o2)CC1	none
COc1ccc(C(=O)N2CCC(NC(=O)C(Cc3ccccc3OC)NC(C)=O)CC2)cc1 (stereo not given)	none
O=C(NCCc1ccccc1)c1ccc2c(c1)OCCO2	HIF-2a inh 84, Peg3 prom inh-1 105, TRPM1 prom inh 88 | Peg3 prom inh-2 90 | HIF-2a inh conf 91 | HIF-1a cs 95
CCn1c(/C=C/c2ccc(O)cc2)nc2ccccc2c1=O	none
COCCn1c(C)cc(C(=O)COc2ccc(C)nc2[N+](=O)[O-])c1C	HIF-2a inh 75, Peg3 prom inh-1 66 | Peg3 prom inh-2 72 | HIF-2a inh conf 77 | HIF-1a cs 85
Cc1cc(N2CCN(C)CC2)nc2ccc(NC(=S)N3CCN(c4ccc(Cl)cc4)CC3)cc12	none
Cc1ccc(NC(=O)CCN2CCC(C(N)=O)CC2)cc1	none
CCOc1cc(/C=C\[N+](=O)[O-])ccc1OCC(=O)Nc1ccccc1C	HIF-2a inh 96, Peg3 prom inh-1 115, TRPM1 prom inh 91, Shn3 inh set2 95 | Peg3 prom inh-2 91 | Mdm2-MdmX confirm 100 | HIF-2a inh conf inactive | HIF-1a cs 106
Cc1oc(-c2ccc3c(c2)OCCO3)cc1C(=O)O	HIF-2a inh 81, Peg3 prom inh-1 96 | Peg3 prom inh-2 89 | HIF-2a inh conf 92 | HIF-1a cs 92
Cc1ccc(OCCOC(=O)CN2C(=O)NC3(CCCC3)C2=O)cc1	none
O=C1/C(=C/c2ccccn2)COc2ccccc21	none
CCCC(=O)NC(c1ccc(OC)cc1)c1ccc2cccnc2c1O (stereo not given)	Peg3 prom inh-1 55, TRPM1 prom inh 73, Shn3 inh set2 92 | Peg3 prom inh-2 71 | Mdm2-MdmX confirm 86
CCCCNc1nc(=S)n(-c2ccccc2)c(C)c1C(C)=O	HIF-2a inh 51, Peg3 prom inh-1 114, TRPM1 prom inh 64 | Peg3 prom inh-2 94 | HIF-2a inh conf inactive | HIF-1a cs inactive
C=C(C)C(=O)Nc1cccc(C2=NOC3(C2)C[C@H](C(N)=O)N(C(=O)c2ccccc2C(=O)c2ccccc2)C3)c1 (stereo not given in full)	none
Cc1ccccc1OCC(O)CNC1CCC(NCC(O)COc2ccccc2C)CC1 (stereo not given)	HIF-2a inh 93, Peg3 prom inh-1 101, TRPM1 prom inh 99, Shn3 inh set2 97 | Peg3 prom inh-2 99 | Mdm2-MdmX confirm 103 | HIF-2a inh conf inactive | HIF-1a cs 105
Cn1nnnc1Sc1ncnc2scc(-c3ccsc3)c12	HIF-2a inh 66, Peg3 prom inh-1 95, TRPM1 prom inh 82 | Peg3 prom inh-2 96 | Mdm2-MdmX confirm 103 | HIF-2a inh conf 49 | HIF-1a cs 100
COc1ccc(/C=N/NC(=O)C(=O)/C=C2\NC3(CCCC3)Cc3ccccc32)cc1	none

Assay outcomes: PubChem BioAssay, several laboratories
